High-throughput results: PubChem, National Center for Advancing Translational Sciences (NCATS)
A selection: hits, their analogues and other compounds. The true share with any hit is near 19%.
Pf growth 96h: Primary qHTS for delayed death inhibitors of the malarial parasite plastid, 96 hour incubation; 320,000 compounds, 6.9% hits; Potency, µM (top dose mostly 28.7 µM), hits mostly inhibitors; P. falciparum luciferase reporter growth, 96 h
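Readout is luminescence from an integrated firefly luciferase in P. falciparum. Red cells, 2% hematocrit and 0.05% parasitemia final, were cultured with compound through two parasite generations (96 hours) at 37 C, 5% CO2.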
CHX counter: Cycloheximide Counterscreen for Small Molecule Inhibitors of Shiga Toxin. 300,000 compounds, 12% hits. max response, %. cell reporter, cycloheximide protein synthesis inhibition counterscreen; in the data active = max response mostly above about 13%, no sharp cut-off; inactive = mostly below about 14%; also: read at 38.3 µM for the half of the compounds with a filed dose
Lassa entry inh: qHTS for Inhibitors of binding or entry into cells for Lassa Virus. Potency, µM (titrated, usually from 37.9 µM), most hits filed as inhibitors. Lassa virus pseudotype entry inhibition, cell reporter. 300,000 compounds, 1.2% hits; calls by dose curve; tested in HEK293 cells; also: nearly all actives have a fitted effect of over 50% in size
Pf growth 48h: Primary qHTS for delayed death inhibitors of the malarial parasite plastid, 48 hour incubation; P. falciparum luciferase growth in erythrocytes, 48 h; Potency, µM (top dose mostly 28.7 µM), hits mostly inhibitors; 310,000 compounds, 5.9% hits; AID 504832, 2011
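Luciferase-expressing parasites in RBCs, 2% Hct / 0.1% parasitemia final; RPMI 1640 + 0.5% Albumax; 37 C, 5% CO2, one generation; luminescence read-out, lower signal = inhibition.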
Shiga inhibitor: A qHTS for Small Molecule Inhibitors of Shiga Toxin; 290,000 compounds, 9.2% hits; Vero cells, Shiga toxin protein synthesis inhibition reporter; inhibition, % at 38.7 µM; AID 2315, 2010; in the data active = inhibition mostly above about 28%, no sharp cut-off; inactive = mostly below about 43%
Marburg entry inh: qHTS for inhibitors of binding or entry into cells for Marburg Virus | 300,000 compounds, 1.8% hits | Marburg virus pseudotyped entry inhibition, cell reporter | Potency, µM (top dose mostly 37.8 µM), most hits filed as inhibitors; calls by dose curve; tested in HEK293 cells
Numbers stand for hits; [ ] = dose if it differs, or a comment. Unless noted, calls follow the shape of the dose curve; as a rule, active = well fitted inhibition curve with a large enough effect; inconclusive = small, poorly fitted or top-dose-only effect, or another doubt; inactive = no such curve, though single readings can be large or run the other way.

What do the screens show for `O=C(CN(c1cccc(C(F)(F)F)c1)S(=O)(=O)c1ccc(Cl)c([N+](=O)[O-])c1)NCc1ccc(F)cc1`?
Pf growth 96h: 15µM; CHX counter: inactive; Lassa entry inh: inconclusive; Pf growth 48h: inconclusive; Shiga inhibitor: inactive; Marburg entry inh: inconclusive

How did Cc1ccc(-c2cc(C(=O)NCCCn3ccnc3)c3cc(Br)ccc3n2)o1 do in these assays?
Pf growth 96h: inconclusive; CHX counter: inactive; Lassa entry inh: inactive; Pf growth 48h: 9.28µM; Shiga inhibitor: inactive; Marburg entry inh: inconclusive

Results for O=S(=O)(Cc1noc(-c2ccccc2Cl)n1)c1ccccn1 ?
Pf growth 96h: inactive; CHX counter: 41; Lassa entry inh: inconclusive; Pf growth 48h: inactive; Shiga inhibitor: 72; Marburg entry inh: inconclusive

How did CCOC(=O)C1(CCc2ccccc2)CCN(C(=O)c2cnc(C)cn2)CC1 do in these assays?
Pf growth 96h: inactive; CHX counter: 29; Lassa entry inh: inactive; Pf growth 48h: inactive; Shiga inhibitor: 83; Marburg entry inh: inactive

What do the screens show for `O=C(Cn1c(=O)n(Cc2ccco2)c(=O)c2c3c(sc21)CCCCC3)c1ccccc1`?
Pf growth 96h: inactive; CHX counter: inactive; Lassa entry inh: inactive; Pf growth 48h: inactive; Shiga inhibitor: 57; Marburg entry inh: inactive

What do the screens show for `COc1cc(NC(=S)Nc2ccc3c(c2)OCCO3)cc(OC)c1OC`?
Pf growth 96h: inactive; CHX counter: 32; Lassa entry inh: inconclusive; Pf growth 48h: inactive; Shiga inhibitor: 69; Marburg entry inh: inactive

How did O=C(COC(=O)c1ccccc1C(=O)c1ccccc1)Nc1ccc(SC(F)F)cc1 do in these assays?
Pf growth 96h: inactive; CHX counter: 20; Lassa entry inh: 16µM; Pf growth 48h: inactive; Shiga inhibitor: inactive; Marburg entry inh: inconclusive

Results for CSc1ccccc1NC(=O)CN1CCN(c2ccccn2)CC1 ?
Pf growth 96h: 8.3µM; CHX counter: inactive; Pf growth 48h: 7.4µM; Shiga inhibitor: inactive

How did O=C(CSc1ncc(-c2ccccc2)[nH]1)Nc1ccccc1 do in these assays?
CHX counter: inactive; Lassa entry inh: inactive; Pf growth 48h: inactive; Shiga inhibitor: inactive; Marburg entry inh: inconclusive

How did O=C(N/N=C/c1ccsc1)c1c[nH]c2ccccc12 do in these assays?
Pf growth 96h: inactive; CHX counter: 47; Pf growth 48h: inactive; Shiga inhibitor: 67

What do the screens show for `COc1ccc(/C(N)=N/OC(=O)c2cccc([N+](=O)[O-])c2C)cc1OC`?
Pf growth 96h: 13µM; CHX counter: inactive; Lassa entry inh: inconclusive; Shiga inhibitor: inactive; Marburg entry inh: inactive

Results for CCn1c(COc2ccccc2OC)nc2ccccc21 ?
Pf growth 96h: inactive; CHX counter: 13; Pf growth 48h: inactive; Shiga inhibitor: inactive

Results for COc1ccc(/C=C2\CC/C(=C\c3ccc(OC)c(OC)c3)C2=O)cc1OC ?
Pf growth 96h: inconclusive; CHX counter: inactive; Lassa entry inh: inconclusive; Pf growth 48h: inactive; Shiga inhibitor: inactive; Marburg entry inh: inconclusive

How did COc1ccccc1C(=O)COC(=O)c1cccs1 do in these assays?
Lassa entry inh: inactive; Marburg entry inh: inactive

Results for N/C(=N\OC(=O)c1ccc(F)cc1)c1ccccc1 ?
Pf growth 96h: 10µM; CHX counter: 59; Lassa entry inh: inactive; Pf growth 48h: inactive; Shiga inhibitor: 150; Marburg entry inh: inactive

Results for Cc1nn(CC(=O)NCCc2ccccc2)c(=O)c2ccccc12 ?
Pf growth 96h: inactive; CHX counter: inactive; Lassa entry inh: inactive; Pf growth 48h: inactive; Shiga inhibitor: inactive; Marburg entry inh: inactive

What do the screens show for `CCOc1ccc2nc(NC(=O)C3CCN(S(=O)(=O)c4cnc[nH]4)CC3)sc2c1`?
Pf growth 96h: inconclusive; CHX counter: inactive; Shiga inhibitor: inactive

Results for N#Cc1c(N)nc2c(c1-c1ccc(F)cc1)c(=O)nc1sccn12 ?
Pf growth 96h: inconclusive; CHX counter: inactive; Lassa entry inh: inactive; Pf growth 48h: inactive; Shiga inhibitor: inactive; Marburg entry inh: inactive

Results for COC(=O)CSc1nnc(CNC(=O)Cc2ccccc2)n1C ?
Pf growth 96h: inactive; CHX counter: inactive; Lassa entry inh: inactive; Pf growth 48h: inactive; Shiga inhibitor: inactive; Marburg entry inh: inactive

Results for O=C(/C=C/c1cccc(Br)c1)c1ccc2c(c1)OCO2 ?
Pf growth 96h: inactive; CHX counter: 25; Lassa entry inh: inconclusive; Pf growth 48h: inactive; Shiga inhibitor: 62; Marburg entry inh: inactive

What do the screens show for `CC(C)(C)OC(=O)N1CCN(C(=O)c2[nH]cnc2C(=O)Nc2ccon2)CC1`?
Pf growth 96h: inactive; Pf growth 48h: inactive

Results for Cc1cc(/C=C(\C#N)C(=O)OCC(=O)Nc2ccc(OC(F)F)cc2)c(C)n1CC(C)C ?
Pf growth 96h: inactive; CHX counter: 26.2; Lassa entry inh: inactive; Pf growth 48h: inactive; Shiga inhibitor: inactive; Marburg entry inh: inactive

Results for CC(C)CC1(C(=O)NCc2cc(F)cc(C(F)(F)F)c2)C=CCN1C(=O)c1ccccc1 (configuration not stated) ?
Pf growth 96h: inconclusive; CHX counter: inactive; Lassa entry inh: inactive; Pf growth 48h: inactive; Shiga inhibitor: inactive; Marburg entry inh: inactive

How did Cc1cc(NC(=O)c2ccccc2F)on1 do in these assays?
Pf growth 96h: inactive; CHX counter: 42; Lassa entry inh: inactive; Pf growth 48h: inactive; Shiga inhibitor: 67; Marburg entry inh: inconclusive

Results for COc1ccccc1-c1cc(C(=O)Nc2ccccc2C(F)(F)F)no1 ?
Lassa entry inh: inactive; Marburg entry inh: inactive

Results for CCN(CC)C(=O)CN(c1cc2c(cc1OC)oc1ccccc12)S(=O)(=O)c1ccc(C)cc1 ?
CHX counter: inactive; Lassa entry inh: inconclusive; Pf growth 48h: 12µM; Shiga inhibitor: inactive; Marburg entry inh: inconclusive

What do the screens show for `Cc1ccccc1CNC(=O)C(=O)NCC1CCCN1S(=O)(=O)c1ccccc1` (configuration not stated)?
Pf growth 96h: inconclusive; Lassa entry inh: inactive; Pf growth 48h: inconclusive; Marburg entry inh: inconclusive

Results for CCN1CCN(Cc2c(C(=O)N/N=C(\C)c3ccc(Cl)c(Cl)c3)nnn2-c2nonc2N)CC1 ?
Pf growth 96h: inactive; CHX counter: inactive; Pf growth 48h: inconclusive; Shiga inhibitor: inactive

Results for C/C(=N\Nc1ccc([N+](=O)[O-])cc1)c1ccc(N)cc1 ?
Pf growth 96h: inactive; CHX counter: 34; Lassa entry inh: inactive; Pf growth 48h: inconclusive; Shiga inhibitor: 68; Marburg entry inh: inconclusive
